This is a sample that favours compounds with a hit; in the whole collection about 19% have one here.
DT40 TDP1 CPT – qHTS for Inhibitors of human tyrosyl-DNA phosphodiesterase 1 (TDP1): qHTS in cells in presence of CPT | chicken DT40 Tdp1-/-;hTDP1 cells + 20 nM CPT, ATP luminescence, 48 h | Potency, µM (top dose mostly 46.2 µM), for the others: top-dose activity change, negative = growth inhibition, hits mostly inhibitors | hit rate 12% among 420,000 | AID 686979, 2013; also: potency is read from the fitted curve at half-maximal effect; nearly all actives have a fitted effect of over 55% in size
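Chicken DT40 Tdp1-/- cells stably complemented with human TDP1 were seeded at 400 cells/well in medium containing 20 nM camptothecin, exposed to pin-transferred compounds, and grown at 37 °C for at least 48 hr. Viability was read as ATP luminescence.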
HT1080NT lethal – qHTS for induction of synthetic lethality in tumor cells producing 2HG: qHTS for the HT-1080-NT fibrosarcoma cell line; HT-1080-NT fibrosarcoma viability, CellTiter-Glo ATP luminescence, 48 h; Potency, µM (doses to about 46.1 µM), for inactives: top-dose activity, negative = less viability, most hits filed as cytotoxic; hit rate 1.6% among 360,000;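 also: NT is the 2HG producing partner of a matched IDH1 knockdown line; potency is read from the fitted curve at half-maximal effect; 0% = DMSO-treated cells and -100% = media-only wells without cells; nearly all actives have a fitted effect of over 55% in size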
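Toxicity toward the 2HG-producing NT line was scored as %Activity, normalised to DMSO and no-cell wells, from CellTiter-Glo luminescence after 48 hours' treatment.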
DT40 TDP1 no CPT – qHTS for Inhibitors of human tyrosyl-DNA phosphodiesterase 1 (TDP1): qHTS in cells in absence of CPT; Potency, µM (top dose mostly 46.2 µM), for inactives: top-dose activity change, negative = growth inhibition, most hits filed as inhibitors; DT40 Tdp1-/- hTDP1 cells, no CPT, ATP luminescence, 48 h; hit rate 15% among 420,000; also: potency is read from the fitted curve at half-maximal effect; nearly all actives have a fitted effect of over 55% in size
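Cells were dispensed at 400 per well, compounds added by pin tool, plates incubated ≥48 hr at 37 °C, then CellTiter-Glo added for 30 min at room temperature before luminescence reading. Line: DT40 Tdp1-/- complemented with hTDP1; camptothecin omitted.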
HT1080 IDH1KD tx – qHTS for induction of synthetic lethality in tumor cells producing 2HG: qHTS for the HT-1080-IDH1KD cell line; Potency, µM (doses to about 46.1 µM), inactives show at the top dose activity, negative = toxicity, usual class: cytotoxic; AID 686971, 2013; HT-1080 IDH1 knockdown viability, ATP luminescence, 48 h; hit rate 2% among 360,000;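 also: potency is read from the fitted curve at half-maximal effect; 0% = DMSO wells and -100% = cell-free medium wells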
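After a 2 h attachment period, IDH1KD HT-1080 cells took pin-transferred compound for 48 h at 37 °C; ATP-based luminescence after 10 min room-temperature reagent incubation reported viability.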
IL1B secr inh – qHTS for Inhibitors of Inflammasome Signaling: IL-1-beta AlphaLISA Primary Screen; THP-1 LPS/ATP IL-1B secretion, AlphaLISA, 16 h; hits give low values; activity change, % at 57.5 µM; hit rate 4.7% among 360,000; in the data active = activity change below about -50%; inconclusive = mostly about -30% to -49%
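Secreted IL-1B measured by AlphaLISA bead assay after 16 h compound exposure of THP-1 cells; compounds (final up to 57.5 uM) added 1 h before LPS (250 ng/mL) and ATP (1.25 mM) stimulation; lower signal means less secretion.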
* = called active by the depositor; u = inconclusive; x = no result shown; [ ] = another dose, or the depositor's remark. Unless noted, calls follow the shape of the dose curve; as a rule, active = well fitted curve in the direction sought with a large enough effect; inconclusive = small, poorly fitted or top-dose-only effect, or another doubt; inactive = no such curve, though single readings can be large; an effect the other way counts as inactive or inconclusive. Unless noted, % is scaled to controls: 0 for no effect and ±100 for the full control effect.

SMILES | DT40 TDP1 CPT | HT1080NT lethal | DT40 TDP1 no CPT | HT1080 IDH1KD tx | IL1B secr inh
CCOc1ccc(C(=O)c2ccc([N+](=O)[O-])cc2Cl)cc1 | -0.5% | -2.2% | -19.4% | -18.1% | -27.9
CC1(c2nnnn2Cc2ccccc2)CCC(=O)N1Cc1cccs1 (stereo not given) | -2.3% | 10.0% | -12.4% | 24.2% | 79.6
COc1ccc(CCNC(=O)c2ccc(CNS(=O)(=O)c3cc(C)ccc3C)cc2)cc1OC | u | -26.1% | u | u | -2.7
CCOc1ccc(S(=O)(=O)c2c(C(=O)c3ccccc3)cnc3cc4c(cc23)OCCO4)cc1 | u | 1.3% | 10.3µM* | -2.1% | -25.6
COc1cccc(-c2nc(N3CCN(c4ccccc4)CC3)c3ccccc3n2)c1O | u | 0.5% | 16.4µM* | 7.1% | 32.1
CCOc1ccccc1NC(=O)CN1c2ccccc2S(=O)(=O)c2ccccc21 | 25.9µM* | x | u | x | x
O=C(C1CCC(CNS(=O)(=O)c2ccccc2)CC1)N1CCCCC1 (stereo not given) | 0.2% | -4.8% | -15.8% | -3.6% | 32.1
CCN1CCN(C(=O)c2ccc3c(c2)N(Cc2cc(C)ccc2C)C(=O)c2ccccc2S3=O)CC1 (stereo not given) | 18.4µM* | x | 16.4µM* | x | x
CC1=C(C(=O)OCc2ccccc2)C(c2ccccc2OC(F)F)NC(=O)N1 (stereo not given) | 29.1µM* | -11.3% | u | u | -7.4
CCCCCCn1cc(CN2CC(N3CCSCC3)CS2(=O)=O)nn1 (stereo not given) | 2.8% | 20.3% | u | 5.0% | 20.6
Cc1nonc1C1CCCN1Cc1nc(-c2ccccc2Cl)oc1C (stereo not given) | u | 6.7% | 14.6µM* | 4.8% | 23.9
Cc1nc(-c2ccccc2)sc1C(=O)NS(=O)(=O)c1ccc(CN2CCN(c3ccccc3)CC2)cc1 | 2.5% | 3.2% | -0.1% | 0.9% | 1.8
COc1ccc(-c2nc3cnc(N4CCOCC4)nc3n(CCc3ccccc3)c2=O)cc1 | -3.9% | x | 17.7% | x | x
Nc1ccc(N2CCCCC2)cc1N1CCCCC1 | u | u | u | -17.5%[9.24 µM] | u
Cc1ccc(Cn2c(Sc3ncccn3)nc3c2c(=O)[nH]c(=O)n3C)cc1 | u | u | 16.4µM* | -7.9% | 14.7
Cc1ccc(S(=O)(=O)Oc2ccc3c(c2)O/C(=C\c2cccnc2)C3=O)cc1 | u | 11.2%[9.24 µM] | 20.6µM* | -15.3% | -9.0
N#CCCN(C(=O)Nc1ccccc1)C1CCCCC1 | 1.6% | 4.3% | 2.9% | 0.2% | 20.8
c1ccc(C(c2ccccc2)N2CCN(c3nc4ccccc4n4cnnc34)CC2)cc1 | u | -0.4% | 3.66µM* | -2.5% | 35.9
COc1ccc(OC)c(S(=O)(=O)Nc2cccc(O)c2)c1 | -1.6% | 1.8% | -5.3% | 1.5% | 10.0
CCCCCCCCNS(=O)(=O)CCNCc1ccco1 | -9.6% | -1.1% | -20.3% | -2.4% | 6.5
C/C(=N\Nc1nccnc1Cl)c1ccc(Cl)c(Cl)c1 | -4.9% | -1.0% | -2.3% | -8.1% | 3.7
COc1cc(OC)c(OC)cc1CN1CCCC(C(=O)c2sccc2C)C1 (stereo not given) | u | -19.7% | u | -11.2% | -6.1
Cc1ccc(S(=O)(=O)N(C)C)cc1-n1c(SCC(=O)Nc2ccc(F)c(F)c2F)nc2ccccc2c1=O | 14.6µM* | -12.8% | 20.6µM* | -8.3% | 18.1
Cc1nc(C)c(C(=O)NCc2ccccc2Cl)o1 | u | 0.2% | u | -0.6% | 15.4
NC(=O)C1CCN(C(=O)c2ccc(NC3=NC4CS(=O)(=O)CC4S3)cc2)CC1 (stereo not given) | -1.1% | 1.3% | 1.7% | 5.1% | -15.5
SMILES | DT40 TDP1 CPT | HT1080NT lethal | DT40 TDP1 no CPT | HT1080 IDH1KD tx | IL1B secr inh
CC(C)Nc1ccc(Nc2ccnc3cc4ccccc4cc23)cc1 | 8.2µM* | u | 7.31µM* | 5.17µM* | -106.5*
CC1=NN(c2ccccc2)C(=O)/C1=C\C=C1\N(C)c2ccccc2C1(C)C | u | -2.7% | 23.1µM* | -1.6% | -13.4
CCn1cc(CNC(=O)c2cc(-c3cc(OC)ccc3OC)nc3ccccc23)c(C)n1 | u | 0.6% | 23.1µM* | 4.0% | 5.0
C/C=C\C=C/C(=O)Nc1cccc(C2=NOC3(C2)C[C@H](C(N)=O)N(C(=O)c2ccc(OC)cc2)C3)c1 (stereo not given in full) | -17.9% | 9.9% | -3.3% | 4.4% | -1.8
CCCCn1c(CNC(=O)C23CC4CC(CC(C4)C2)C3)nnc1SC(C)CC (stereo not given) | 23.1µM* | u | 20.6µM* | u | -16.2
Cc1ccc(C(=O)/C=C/c2ccc3c(c2)OCCO3)c(O)c1 | u | -18.1% | u | -19.1% | -93.3*
CC(C)Oc1ccc(CNC(=O)c2ccc(NC(=O)c3nsc4ccccc34)cc2)cc1 | 20.6µM* | x | 18.4µM* | x | x
C=CCN1C(=O)C(Cc2ccc(F)cc2)S/C1=N/N=C/c1cccs1 (stereo not given) | -35.0% | 1.8% | 29.1µM* | -2.0%[9.24 µM] | -14.5
COc1cccc(-c2onc3ccc(C(=O)/C=C/N(C)C)cc23)c1 | u | -18.9% | 16.4µM* | -2.6% | -66.5*
COC(=O)C1=C(C)NC(C)=C(C(=O)OCCCN2CCC(c3ccccc3)(c3ccccc3)CC2)C1c1cccc([N+](=O)[O-])c1 (stereo not given) | 18.2µM* | x | 11.5µM* | x | x
Cc1nn(Cc2ccc(C(=O)NC(C)(C)C)o2)c(C)c1Br | 23.1µM* | -9.5% | 11.6µM* | -14.4% | -19.5
Cc1ccc(CNc2ccc(O)cc2)cc1 | u | u | 16.4µM* | u | -95.2*
COCCNC(=O)C1CCC(CNS(=O)(=O)c2ccc3c(c2)CC(C)N3C(C)=O)CC1 (stereo not given) | -9.4% | x | -11.3% | x | x
O=C(NCc1ccc(OC(F)(F)F)cc1)c1cccc2c1C(=O)c1ccc(N3CCCCC3)cc1S2(=O)=O | -5.6% | 0.5% | -13.7% | 3.4% | 2.5
Fc1cccc(CN(C2=NCCN2)c2c(Cl)cccc2Cl)c1 | u | u | 20.6µM* | -20.6% | -15.5
OCCCNc1ncnc2sc3c(c12)CCN(Cc1ccccc1)C3 | u | -5.6% | 18.4µM* | 0.9% | 2.7
Cc1cc(Br)ccc1N=C1C(=O)Nc2ccccc21 | 7.1% | -2.1% | -5.9% | 7.6% | 28.7
COc1ccc(CNC(=O)c2ccc(Cn3nc(C)c([N+](=O)[O-])c3C)o2)cc1 | u | 0.0% | 23.1µM* | -14.8% | -22.8
COc1cc(=O)n2c(c1C(=O)N(C)Cc1nccs1)CCN(Cc1cccc(F)c1F)CC2 | 7.2% | x | -10.2% | x | x
